{"source": "PubChem BioAssay AID1866", "about": "(The Scripps Research Institute Molecular Screening Center, 2009)", "note": "Out of some 1,300 compounds screened, about 40 (3%) were called active.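 The calls were made as follows: active = inhibition above that campaign's mean inhibition plus 3 SD (cut at about 0.46% in these data); inactive = the rest.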 The list is a sample of the results.", "data": [{"biological_target": "Beta-lactamase TEM (Escherichia coli) (UniProt P62593)", "sequence (P62593 whole entry, looked up)": "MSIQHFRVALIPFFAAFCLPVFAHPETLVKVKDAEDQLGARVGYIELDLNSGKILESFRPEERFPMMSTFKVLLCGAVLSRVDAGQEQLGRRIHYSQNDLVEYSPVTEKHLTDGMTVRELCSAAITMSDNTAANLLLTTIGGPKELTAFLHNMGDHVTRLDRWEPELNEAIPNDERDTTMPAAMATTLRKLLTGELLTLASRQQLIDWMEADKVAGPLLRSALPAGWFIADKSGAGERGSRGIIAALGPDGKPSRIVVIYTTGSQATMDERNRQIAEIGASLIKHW", "assay": "TEM-1 serine beta-lactamase inhibitors, counter-screen for VIM-2 inhibitor project, biochemical, epi-absorbance, HTS (AID 1866);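 also: 0% = TEM-1 with DMSO and 100% = TEM-1 with 100 µM potassium clavulanate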", "conditions": "Purified TEM-1, nitrocefin hydrolysis, epi-absorbance fluorescence; at 5.6 µM; active compounds read high", "values": [{"smiles": "COc1ccc(CCn2c(=N)c(C(=O)NCC3CCCO3)cc3c(=O)n4cccc(C)c4nc32)cc1OC", "note": "(configuration not stated)", "inhibition": "-5.02% (inactive)"}, {"smiles": "Cc1nc2ccccc2c2oc(C(=O)NCCCN3CCC(C)CC3)cc12", "inhibition": "-6.75% (inactive)"}, {"smiles": "CNC(=O)c1ccsc1NC(=O)c1ccc(S(=O)(=O)N2CCOCC2)cc1", "inhibition": "-7.75% (inactive)"}, {"smiles": "Fc1ccc(-c2ccc(CNCc3ccccn3)o2)cc1Cl", "inhibition": "-5.72% (inactive)"}, {"smiles": "CCN(CC)c1ccc2cc(C(N)=O)/c(=N\\NC(=O)c3ccncc3)oc2c1", "inhibition": "-8.43% (inactive)"}, {"smiles": "O=C(COc1cc2oc(=O)c3c(c2cc1Cl)CCC3)NCCCN1CCOCC1", "inhibition": "-0.53% (inactive)"}, {"smiles": "CCN1CCN(CCNC(=O)c2ccc3c(c2)NC(=O)/C(=C\\c2ccc(OC)c(OC)c2)S3)CC1", "inhibition": "-9.31% (inactive)"}, {"smiles": "COc1ccc(-c2nn3c(-c4ccccc4)nnc3s2)cc1OC", "inhibition": "-11.4% (inactive)"}, {"smiles": "CCOC(=O)N1CCN(C(=O)C2CCN(c3ncnc4c3sc3cccc(F)c34)CC2)CC1", "inhibition": "-5.6% (inactive)"}, {"smiles": "CCN(CC)CCOc1ccc2c(c1)C(=NNC(=O)c1ccccn1)c1cc(OCCN(CC)CC)ccc1-2", "inhibition": "-8.91% (inactive)"}, {"smiles": "COc1ccc(Nc2cc(C)nc(-n3nc(C)cc3C)n2)cc1", "inhibition": "-7.46% (inactive)"}, {"smiles": "NC(=O)C1CCN(C(=O)COc2ccc3c4c(c(=O)oc3c2)CCC4)CC1", "inhibition": "-5.63% (inactive)"}, {"smiles": "Cn1c(-c2sccc2OCc2cccc(C(F)(F)F)c2)n[nH]c1=S", "inhibition": "-7.73% (inactive)"}, {"smiles": "CCOc1cc(/C=C2\\SC(N3CCCCC3)=NC2=O)ccc1O", "inhibition": "-8.67% (inactive)"}, {"smiles": "COC(=O)c1c(NC(=O)c2ccc(S(=O)(=O)N3CCOCC3)cc2)sc2c1CCN(C(C)C)C2", "inhibition": "-6.47% (inactive)"}, {"smiles": "Cc1ccc(Cl)cc1-c1ccc(/C=N/n2cnnc2)o1", "inhibition": "-6.18% (inactive)"}, {"smiles": "CCN1CCCC1CNC(=O)c1cc2c(=O)n(C)c3ccccc3c2n1C", "note": "(configuration not stated)", "inhibition": "-6.31% (inactive)"}, {"smiles": "COc1ccc(Cc2nnc(NS(=O)(=O)Cc3ccccc3)s2)cc1", "inhibition": "-3.28% (inactive)"}, {"smiles": "Cc1cc(NCc2ccco2)n2c(nc3ccccc32)c1C#N", "inhibition": "-6.6% (inactive)"}, {"smiles": "CC(=O)c1ccc(-c2ccc(Cn3c(C)nc4cc(N)c(C)nc43)cc2)cc1", "inhibition": "-6.56% (inactive)"}, {"smiles": "CC(NS(=O)(=O)c1ccccc1)c1n[nH]c(=S)n1-c1ccccc1", "note": "(configuration not stated)", "inhibition": "-5.56% (inactive)"}, {"smiles": "O=C1Nc2cc(C(=O)N3CCC(N4CCCCC4)CC3)ccc2S/C1=C\\c1ccccc1", "inhibition": "-5.79% (inactive)"}, {"smiles": "CCc1cc(=O)oc2cc(C)cc(OCC(=O)N3CCC[C@@H]3C(=O)O)c12", "inhibition": "-5.9% (inactive)"}, {"smiles": "O=C(NC(=S)Nc1ccccc1C(=O)O)c1ccc(-c2ccc(Br)cc2)o1", "inhibition": "-8.31% (inactive)"}, {"smiles": "CN(C)CCNc1ccc(-c2n[nH]c(=O)c3ccccc23)cc1[N+](=O)[O-]", "inhibition": "-7.17% (inactive)"}, {"smiles": "Cc1cc(-c2ccc(/C=N/n3cnnc3)o2)c([N+](=O)[O-])cc1C", "inhibition": "-5.24% (inactive)"}, {"smiles": "C=CCn1c(-c2ccccc2OCC)n[nH]c1=S", "inhibition": "-3.6% (inactive)"}, {"smiles": "CC(C)(C)CC(=O)Nc1nnc(SCC(=O)NCc2cccs2)s1", "inhibition": "-5.92% (inactive)"}, {"smiles": "CCOc1cc(/C=C2\\SC(N3CCCC(C)C3)=NC2=O)ccc1O", "note": "(configuration not stated)", "inhibition": "-1.56% (inactive)"}, {"smiles": "O=c1[nH]c(-c2ccccc2)c(-c2ccccc2)[nH]1", "inhibition": "-4.67% (inactive)"}, {"smiles": "COc1nc(N=C(N)N)nc2c(C)cccc12", "inhibition": "-4.69% (inactive)"}, {"smiles": "CN1CCN(c2ccc(NC(=O)c3ccc4c(c3)[nH]c(=O)n4Cc3ccc(F)cc3)cc2)CC1", "inhibition": "-7.55% (inactive)"}, {"smiles": "CC1CCCC(C)N1CCCNC(=O)c1cc2c(=O)n(C)c3ccccc3c2n1C", "note": "(configuration not stated)", "inhibition": "-6.6% (inactive)"}, {"smiles": "Cn1c2ccccc2c(=O)c2c(O)cccc21", "inhibition": "-0.94% (inactive)"}, {"smiles": "CCCc1ccc(OCCNC(=O)c2ccco2)cc1", "inhibition": "-6.4% (inactive)"}, {"smiles": "COC(=O)c1ccc(-c2noc(CN(Cc3ccccn3)CC3CCCO3)n2)cc1", "note": "(configuration not stated)", "inhibition": "-7.22% (inactive)"}, {"smiles": "COc1cc(/C=N/Nc2nn3cnnc3c3ccccc23)cc(OC)c1OC", "inhibition": "-3.82% (inactive)"}, {"smiles": "COc1cc(NC(=O)C2=C(C)OCCS2)c(Cl)cc1C(=O)NCCN1CCN(C)CC1", "inhibition": "-9.7% (inactive)"}, {"smiles": "Nc1nnc2c(C(F)(F)F)nc3ccccc3n12", "inhibition": "-1.12% (inactive)"}, {"smiles": "Cc1cc(C)c2nc3nc(C)cc(C)c3c(N)c2c1", "inhibition": "-4.56% (inactive)"}, {"smiles": "CCC1CCCCN1CCCNC(=O)c1cc2c(Cl)nc3ccccc3c2s1", "note": "(configuration not stated)", "inhibition": "-6.12% (inactive)"}, {"smiles": "Clc1cc(-c2ccc(/C=N/n3cnnc3)o2)ccc1Br", "inhibition": "-5.72% (inactive)"}, {"smiles": "CCN1CCN(C(=O)Cn2nc(C)n3c(cc4c(OC)cccc43)c2=O)CC1", "inhibition": "-7.04% (inactive)"}, {"smiles": "Cn1c(=O)c2c(nc(N3CCOCC3)n2CCNC2=NCCC2)n(C)c1=O", "inhibition": "-4.49% (inactive)"}, {"smiles": "COc1ccc(/C=N/N(C)C2=NS(=O)(=O)c3ccccc32)cc1OC", "inhibition": "-6.76% (inactive)"}, {"smiles": "COc1cc(-c2nn3c(-c4cccc(C)c4)nnc3s2)cc(OC)c1OC", "inhibition": "-6.23% (inactive)"}, {"smiles": "Cc1cccn2c(=O)c(C=O)c(Nc3ccc(S(N)(=O)=O)cc3)nc12", "inhibition": "-4.52% (inactive)"}, {"smiles": "O=C(NCCCN1CCOCC1)c1cnn2c(-c3ccccc3)cc(-c3ccccc3)nc12", "inhibition": "-5.7% (inactive)"}, {"smiles": "CCOCCCNc1c(CC)c(C)c(C#N)c2nc3ccccc3n12", "inhibition": "-5.82% (inactive)"}, {"smiles": "Cc1ccc2nc(C)c3c(c2c1)N(c1ccccc1)CC3", "inhibition": "-5.53% (inactive)"}, {"smiles": "Nc1cccc2c1C(=O)N(Cc1nnc(-c3ccccc3Br)o1)C2=O", "inhibition": "-0.93% (inactive)"}, {"smiles": "Cc1cc([N+](=O)[O-])c(-c2ccc(/C=N/n3cnnc3)o2)cc1Cl", "inhibition": "-6.25% (inactive)"}]}]}
